Results published in PubChem BioAssay.
Records with an inconclusive call do not appear. Active and inactive are the calls of the source.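 How the source made its calls, unless noted: active means Her2 level under about 52% in both replicate screens, with viability over 70% of control (limit read from the data); inconclusive means Her2 under the limit in one screen only, or viability under 70%; inactive means Her2 level above the set limit.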

Legend:
[1] = reducers of endogenous Her2 protein level, primary screen, SKBR3 breast tumor cells, AlphaScreen, ATP viability (AID 461); settings: 18-24 h, measured here: SKBR3 viability, ATP luminescence, at 10 µM;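 on Her2 level: lower value means less Her2 protein in the cells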;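 on viability: percent of carrier control wells set as 100% viability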
[2] = biological target: Receptor tyrosine-protein kinase erbB-2 (Homo sapiens) (UniProt P04626); test: as above; settings: 18-24 h, at 10 µM, stronger effect = lower value
Chain of Receptor tyrosine-protein kinase erbB-2 (Homo sapiens) (P04626 whole entry, looked up): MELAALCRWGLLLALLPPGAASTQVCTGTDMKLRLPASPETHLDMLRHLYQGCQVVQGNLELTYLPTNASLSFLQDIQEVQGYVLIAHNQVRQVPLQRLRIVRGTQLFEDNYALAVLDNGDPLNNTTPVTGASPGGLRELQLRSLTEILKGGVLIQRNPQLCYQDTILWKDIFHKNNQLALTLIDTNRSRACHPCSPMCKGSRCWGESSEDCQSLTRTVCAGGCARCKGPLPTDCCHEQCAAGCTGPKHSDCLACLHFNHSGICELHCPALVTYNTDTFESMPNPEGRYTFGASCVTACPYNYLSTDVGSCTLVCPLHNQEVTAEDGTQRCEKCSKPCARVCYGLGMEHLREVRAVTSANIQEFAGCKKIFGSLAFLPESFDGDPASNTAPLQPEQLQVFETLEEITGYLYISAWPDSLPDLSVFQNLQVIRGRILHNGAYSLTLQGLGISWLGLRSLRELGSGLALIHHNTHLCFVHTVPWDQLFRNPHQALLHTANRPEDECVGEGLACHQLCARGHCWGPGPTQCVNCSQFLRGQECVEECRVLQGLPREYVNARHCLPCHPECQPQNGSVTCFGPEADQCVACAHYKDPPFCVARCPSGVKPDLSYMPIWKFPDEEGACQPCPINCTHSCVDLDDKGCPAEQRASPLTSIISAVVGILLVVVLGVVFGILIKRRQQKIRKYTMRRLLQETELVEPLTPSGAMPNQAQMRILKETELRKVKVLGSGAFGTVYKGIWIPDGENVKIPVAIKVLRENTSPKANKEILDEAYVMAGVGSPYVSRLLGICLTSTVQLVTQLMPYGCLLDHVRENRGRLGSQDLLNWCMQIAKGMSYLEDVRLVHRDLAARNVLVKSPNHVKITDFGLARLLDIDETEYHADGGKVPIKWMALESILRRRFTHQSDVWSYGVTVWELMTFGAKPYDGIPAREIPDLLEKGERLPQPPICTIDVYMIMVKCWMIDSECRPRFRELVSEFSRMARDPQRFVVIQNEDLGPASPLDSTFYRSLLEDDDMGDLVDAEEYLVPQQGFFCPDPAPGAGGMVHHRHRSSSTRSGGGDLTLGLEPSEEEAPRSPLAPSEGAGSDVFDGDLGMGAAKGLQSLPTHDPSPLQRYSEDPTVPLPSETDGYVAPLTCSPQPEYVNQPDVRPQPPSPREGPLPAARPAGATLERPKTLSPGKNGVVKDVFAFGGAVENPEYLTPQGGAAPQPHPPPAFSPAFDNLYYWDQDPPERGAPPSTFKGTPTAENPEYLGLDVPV

[3] = SK-BR-3 cell growth inhibitors, pilot screen, 24 h, human (AID 572;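 active means viability at or below 10% of carrier control in both of two separate runs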;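 further: compound exposure lasted between 18 and 24 h rather than exactly 24 h; 100% = carrier-treated control wells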); settings: SK-BR-3 viability, CellTiter-Glo luminescence, at 10 µM, stronger effect = lower value
[4] = HUVEC growth inhibition – cell-based, human, primary screen (AID 575;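 active means viability at or below 30% in both replicate assays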;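 further: 100% = median of untreated cell wells with 0.1% DMSO on each plate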); settings: HUVEC proliferation, CellTiter-Glo luminescence, 72 h; at 10 µM; stronger effect = lower value
[5] = growth inhibitors of H69AR lung tumor, primary screen, human, duplicate replicates (AID 580;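 active means viability at or under a set limit in both replicates, limit being median viability minus 3 SD, cut at about 48% in these data, passing the limit was not always enough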;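 further: 100% = mean luminescence of untreated wells and 0% = no signal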); settings: H69AR lung tumor cells viability, ATP luminescence, 72 h; at 10 µM; stronger effect = lower value
[6] = reversal of MRP1-mediated doxorubicin resistance, pilot screen, H69AR cells, doxorubicin co-treatment (AID 601;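 active means viability loss from added drug above about 55%, and viability with drug at most 40%, in both replicates, limit read from the data, passing the limit was not always enough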); settings: CellTiter-Glo, 72 h, at 10 µM; for differential viability (reversal): stronger effect = higher value
[7] = 384-well plate pilot, post-Golgi transport modulator project, inhibition of yeast transport mutant growth (AID 636; in the data active means inhibition above about 31%); settings: absorbance 615 nm, about 18 h, stronger effect = higher value
[8] = growth suppression of yeast trafficking mutant, preliminary HTS, modulators of trafficking downstream of Golgi apparatus project, 1536-format plate, OD 615 nm (AID 637; in the data active means inhibition above about 30%); settings: yeast transport mutant growth, absorbance 615 nm, 18 h; stronger effect = higher value
[9] = OD615 S. cerevisiae growth inhibition, permissive medium, pilot counter-assay, permissive growth control for S. cerevisiae lifespan shortening project (AID 705;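 active means growth inhibition above 25% in both replicates, a cutoff set 3 SD above the mean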); settings: OD615, 24 h, at 10 µM, stronger effect = higher value
[10] = Restrictive medium S. cerevisiae growth inhibition, OD615, pilot screen of yeast lifespan reduction project, restrictive growth control (AID 706;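 active means growth inhibition above a set limit, 3 SD over mean compound inhibition, in both replicates, cut at about 43% in these data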;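 further: modified DeaD lifespan yeast strain shifted to restrictive glucose medium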); settings: OD615, 48 h, at 10 µM, stronger effect = higher value
[11] = viability gain of MRP-1-high H69AR cells under doxorubicin, pilot screen, MRP-1 activator project, CellTiter-Glo, duplicate (AID 807;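 active means viability increase at or above a cutoff of the median across tested compounds plus 3 SD, cut at about 8.5% in these data, passing the limit was not always enough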;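 further: compound pretreatment 18-22 h then 72 h combined with doxorubicin; 0% = doxorubicin alone and 100% = vehicle without doxorubicin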); settings: H69AR viability with doxorubicin, CellTiter-Glo luminescence; at 10 µM; stronger effect = higher value
[12] = growth suppression of beta-catenin knockout HCT116, pilot screen, human colon tumor cells (AID 823;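 active means cell viability at or below a set limit in both duplicate runs, the limit being the all-compound median minus 4 SD, cut at about 23% in these data, passing the limit was not always enough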;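 further: 0% = wells killed by 20 µM Hyamine and 100% = untreated DMSO cell wells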); settings: CellTiter-Glo, 60 h, at 10 µM, stronger effect = lower value
[13] = growth suppression of PTEN-deleted HCT116, pilot screen, cell-based, HCT116 clonal line, CellTiter-Glo (AID 824;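 active means viability at or below 27.92% in each of two runs, the all-compound median minus 4 SD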;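 further: 0% = 20 µM Hyamine control and 100% = vehicle cell control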); settings: 60 h, at 10 µM, stronger effect = lower value
[14] = inhibitors of the yeast RAM network, pilot screen, dse1pr::URA3 reporter, 5-FOA selection (AID 869;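 active means inhibition over a set limit, the all-compound mean plus 3 SD, in both replicate runs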;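 further: 0% = DMSO wells with no growth and 100% = 10 µM 1-NA-PP1 with full growth; RAM network block rescues cells from 5-FOA so hits raise OD615 growth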); settings: S. cerevisiae dse1pr::URA3 5-FOA growth, OD615, 2 d; at 10 µM; stronger effect = higher value; strain carries analog-sensitive mutant Cbk1 kinase
[15] = RAM signaling pathway blockade in yeast – S. cerevisiae, Pdr1DBD-CYC8 efflux-inhibited sensitized strain, primary screen (AID 1298;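 active means RAM network inhibition above 8.4% in each of two replicates, 3 SD over the compound average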;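 further: 0% = DMSO untreated cells without growth and 100% = 10 µM 1-NA-PP1 full growth; higher means more yeast growth rescued from 5-FOA killing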); settings: S. cerevisiae cbk1-as DSE1-URA3 strain, 5-FOA growth OD615, 2 d; at 50 µM; stronger effect = higher value
[16] = H69AR cells + 2 uM doxorubicin, measured here: viability with 2 uM doxorubicin, stronger effect = lower value
[17] = H69AR cells, compound alone cytotoxicity

Row | Structure (SMILES) | viability [1] [%] | Her2 level [2] | viability [3] | viability [4] | viability [5] | differential viability (reversal) ([6]; H69AR cells + 2 uM doxorubicin) | viability [6, 16] [%] | viability [6, 17] [%] | inhibition [7] | inhibition [8] | growth inhibition [9] | growth inhibition [10] | viability increase [11] | viability [12] | viability [13] | inhibition [14] | RAM network inhibition [15]
1 | COc1ccc(S(=O)(=O)NCC(c2cccnc2)N2CCN(C)CC2)cc1C (stereo not drawn) | 97 | 98.5% (inactive) | 97% (inactive) | 80.9% (inactive) | 91% (inactive) | -2.52% (inactive) | 93.5 | 91 | -0.64% (inactive) | -2% (inactive) | 1.16% (inactive) | -9.37% (inactive) | -2.64% (inactive) | 97.8% (inactive) | 96.1% (inactive) | 2.23% (inactive) | 0.11% (inactive)
2 | CCOc1ccc(N(CC(=O)NC2CCCC(C)C2C)S(=O)(=O)c2c(C)noc2C)cc1 (stereo not drawn) | 89.5 | 81.5% (inactive) | 89.5% (inactive) | 64.3% (inactive) | 73.1% (inactive) | 6.81% (inactive) | 66.3 | 73.1 | 1.41% (inactive) | 13.5% (inactive) | -9.98% (inactive) | -14.4% (inactive) | -1.09% (inactive) | 82.8% (inactive) | 83.6% (inactive) | 0.98% (inactive) | 6.62% (inactive)
3 | COc1c(C(=O)Nc2c(C)n(C)n(-c3ccccc3)c2=O)ccc2ccccc12 | 97 | 104% (inactive) | 97% (inactive) | 99.3% (inactive) | 113% (inactive) | 25.5% (inactive) | 87 | 113 | -1.07% (inactive) | -6.45% (inactive) | -2.42% (inactive) | -6.28% (inactive) | -0.81% (inactive) | 98.8% (inactive) | 98.3% (inactive) | 0.775% (inactive) | 4.37% (inactive)
4 | Cc1cccc(C2CC(c3ccc(Cl)cc3)Nc3nc(N)nn32)c1 (stereo not drawn) | 91 | 113% (inactive) | 91% (inactive) | 103% (inactive) | 96.6% (inactive) | -10.4% (inactive) | 107 | 96.6 | 0.4% (inactive) | -5.25% (inactive) | 0.43% (inactive) | 23.9% (inactive) | 4.33% (inactive) | 82.1% (inactive) | 74.9% (inactive) | 0.01% (inactive) | 3.62% (inactive)
5 | CCOc1ccccc1N(CC(=O)N1CCCCCC1)S(C)(=O)=O | 99 | 97% (inactive) | 99% (inactive) | 97.5% (inactive) | 99.8% (inactive) | 10.3% (inactive) | 89.5 | 99.8 | -1.3% (inactive) | 1.15% (inactive) | -4.37% (inactive) | -10.9% (inactive) | -1.33% (inactive) | 91.1% (inactive) | 99.4% (inactive) | 0.65% (inactive) | 3.99% (inactive)
6 | NC(=O)CSc1cn(CCNC(=O)c2cccs2)c2ccccc12 | 99.5 | 92.5% (inactive) | 99.5% (inactive) | 99.4% (inactive) | 93.4% (inactive) | 1.49% (inactive) | 91.9 | 93.4 | -4% (inactive) | -2.83% (inactive) | -14.1% (inactive) | -28% (inactive) | -0.44% (inactive) | 107% (inactive) | 94.8% (inactive) | 1.34% (inactive) | 5.84% (inactive)
7 | COCCCN(C)C1CCN(C(=O)Nc2ccc(F)cc2)CC1 | 106 | 124% (inactive) | 106% (inactive) | 109% (inactive) | 89% (inactive) | -5.42% (inactive) | 94.4 | 89 | -3.47% (inactive) | -1.5% (inactive) | -6.78% (inactive) | 3.39% (inactive) | 0.68% (inactive) | 103% (inactive) | 105% (inactive) | 0.185% (inactive) | 8.93% (inactive)
8 | COC(=O)CCCCCc1ccc(C(C)=O)s1 | 86.5 | 84.5% (inactive) | 86.5% (inactive) | 105% (inactive) | 100% (inactive) | 13.6% (inactive) | 86.5 | 100 | -1.33% (inactive) | -1.61% (inactive) | -3.98% (inactive) | -1.53% (inactive) | 0.73% (inactive) | 96.7% (inactive) | 95% (inactive) | 0.02% (inactive) | 3.12% (inactive)
9 | O=C(O)C1C2C=CC3(CN(C4CCCC4)C(=O)C13)O2 (stereo not drawn) | 101 | 100% (inactive) | 101% (inactive) | 100% (inactive) | 83.7% (inactive) | -9.36% (inactive) | 93.1 | 83.7 | -7.07% (inactive) | -4.83% (inactive) | 1.69% (inactive) | 2.54% (inactive) | -0.64% (inactive) | 104% (inactive) | 95.5% (inactive) | 2.34% (inactive) | -0.17% (inactive)
10 | CCN1C(=O)c2ccccc2S(=O)c2ccc(C(=O)NC3CC3)cc21 (stereo not drawn) | 100 | 93.5% (inactive) | 100% (inactive) | 105% (inactive) | 105% (inactive) | 16% (inactive) | 88.7 | 105 | -2.8% (inactive) | 3.77% (inactive) | 4.88% (inactive) | 1.4% (inactive) | -2.52% (inactive) | 97.6% (inactive) | 95.3% (inactive) | 0.16% (inactive) | 1.98% (inactive)
11 | Cn1c(C(=O)NCCN2CCN(c3ccccc3F)CC2)cc2c(=O)n(C)c3ccccc3c21 | 89 | 73.5% (inactive) | 89% (inactive) | 70.3% (inactive) | 69.7% (inactive) | -2.84% (inactive) | 72.5 | 69.7 | -1.03% (inactive) | 2% (inactive) | -0.67% (inactive) | -2.32% (inactive) | -2.38% (inactive) | 74.4% (inactive) | 73.2% (inactive) | 0.115% (inactive) | 0.11% (inactive)
12 | CCOC(=O)N1CCC(N2C(=O)c3ccccc3C2Nc2ccccc2C)CC1 (stereo not drawn) | 95.5 | 96.5% (inactive) | 95.5% (inactive) | 84% (inactive) | 79.8% (inactive) | 32% (inactive) | 47.8 | 79.8 | -5.2% (inactive) | -8.5% (inactive) | -16.1% (inactive) | -23.2% (inactive) | -4.35% (inactive) | 88.2% (inactive) | 82.5% (inactive) | 2.58% (inactive) | 7.43% (inactive)
13 | CCOc1ccc2nc(Nc3nc4c(c(=O)[nH]3)CCC4)nc(C)c2c1 | 99.5 | 99% (inactive) | 99.5% (inactive) | 98.4% (inactive) | 103% (inactive) | 5.67% (inactive) | 97.7 | 103 | -4% (inactive) | 1.83% (inactive) | -9.17% (inactive) | 9.05% (inactive) | 0.54% (inactive) | 93.8% (inactive) | 96.4% (inactive) | 1.01% (inactive) | 3.45% (inactive)
14 | Cc1cc(C)nc(SCc2csc(N)n2)n1 | 89.5 | 85% (inactive) | 89.5% (inactive) | 89.6% (inactive) | 90.1% (inactive) | -4.05% (inactive) | 94.1 | 90.1 | -0.26% (inactive) | -2.67% (inactive) | 3.96% (inactive) | 14.9% (inactive) | 1.21% (inactive) | 105% (inactive) | 99.6% (inactive) | 0.605% (inactive) | 4.19% (inactive)
15 | COc1ccc(N2CCN(C(=O)c3c(-c4ccccc4)noc3C)CC2)cc1 | 91.5 | 108% (inactive) | 91.5% (inactive) | 94.4% (inactive) | 88.1% (inactive) | -4.69% (inactive) | 92.8 | 88.1 | 0.51% (inactive) | 4% (inactive) | -9.57% (inactive) | -10.4% (inactive) | -2.79% (inactive) | 94.4% (inactive) | 90.3% (inactive) | 0.795% (inactive) | 4.5% (inactive)
16 | COc1ccc(NS(=O)(=O)c2coc(C(N)=O)c2)cc1Cl | 101 | 110% (inactive) | 101% (inactive) | 119% (inactive) | 99.1% (inactive) | -8.07% (inactive) | 107 | 99.1 | 0% (inactive) | 11% (inactive) | -21.1% (inactive) | -10.9% (inactive) | -0.71% (inactive) | 108% (inactive) | 102% (inactive) | 1.92% (inactive) | 1.58% (inactive)
17 | Cn1cnc2cc(NC(=O)c3ccc(Cl)cc3)ccc21 | 91.5 | 90.5% (inactive) | 91.5% (inactive) | 88.1% (inactive) | 93% (inactive) | -2.15% (inactive) | 95.2 | 93 | -4% (inactive) | -3.33% (inactive) | 0.595% (inactive) | 7.51% (inactive) | 0.08% (inactive) | 94.5% (inactive) | 96.5% (inactive) | 0.75% (inactive) | -1.41% (inactive)
18 | CCC(C)NC(=O)c1cc(CC(C)C)on1 (stereo not drawn) | 84 | 111% (inactive) | 84% (inactive) | 95.5% (inactive) | 83.6% (inactive) | -11.1% (inactive) | 94.7 | 83.6 | -0.26% (inactive) | 18.3% (inactive) | -2.93% (inactive) | -0.685% (inactive) | 1.13% (inactive) | 102% (inactive) | 103% (inactive) | -0.07% (inactive) | 2.69% (inactive)
19 | Cc1cccc(NC(=O)Nc2cccc(C#N)c2)n1 | 100 | 66.5% (inactive) | 100% (inactive) | 63.2% (inactive) | 84% (inactive) | -3.47% (inactive) | 87.5 | 84 | 0.38% (inactive) | 3.67% (inactive) | -8.45% (inactive) | 0.81% (inactive) | -4.03% (inactive) | 43.5% (inactive) | 46% (inactive) | 3.24% (inactive) | 2.88% (inactive)
